HT1080 IDH1KD tx: toxicity to HT-1080 IDH1 knockdown cells (counter line); HT-1080 IDH1 knockdown viability, ATP luminescence, 48 h; Potency, µM (highest dose often 46.1 µM), actives largely listed as cytotoxic; actives 2% (n = 360,000); AID 686971
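HT-1080-IDH1KD cells (IDH1 knocked down), 750/well in RPMI with 5% FBS, treated with compound 48 h at 37 degrees C. Viability by CellTiter-Glo luminescence, normalised to DMSO and no-cell wells; concentration-response curves classed.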
HepG2 tox: kills HepG2 cells in TGF-b inhibitor counter-screen; HepG2 CAGA-GFP viability, ATP luminescence, 18 h; Potency, µM (doses to about 46.1 µM), hits mostly cytotoxic; actives 0.76% (n = 410,000)
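HepG2 CAGA-GFP cells (1000/well, DMEM with 1% FBS) received compound, then TGF-beta at 500 pg/mL final, and were incubated 18 hours at 37 degrees C. Viability was read by CellTiter-Glo luminescence. Media-only wells were set as complete cell-killing and DMSO as no toxicity.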
HT1080-NT tox: kills 2HG-producing HT-1080-NT fibrosarcoma cells. HT-1080-NT fibrosarcoma viability, CellTiter-Glo ATP luminescence, 48 h. Potency, µM (titrated, usually from 46.1 µM), usual class: cytotoxic. actives 1.6% (n = 360,000);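 also: NT is the 2HG producing partner of a matched IDH1 knockdown line; nearly all actives have a fitted effect of over 55% in size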
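A 48-hour cytotoxicity screen used HT-1080-NT cells plated 2 hours before compound delivery. ATP-based CellTiter-Glo luminescence measured viability, normalized to DMSO and no-cell controls.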
ATXN viability: reduces viability in counter-screen for ATXN expression inhibitors; S2 cells (HEK-293 line with an ATXN2-luciferase reporter) viability, CellTiter-Fluor protease fluorescence, 24 h; actives 0.49% (n = 400,000); Potency, µM (top dose mostly 56.7 µM), most hits filed as cytotoxic; also: nearly all actives have a fitted effect of over 40% in size
ATXN2 expr inh: reduces ATXN2 reporter expression in HEK-293 cells | HEK-293 ATXN2-luciferase reporter, luminescence, 24 h | Potency, µM (highest dose often 57 µM), most hits filed as inhibitors | actives 0.72% (n = 360,000); also: nearly all actives have a fitted effect of over 55% in size
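qHTS (up to 57 uM final) was run with 24 h compound exposure of reporter cells at 37 °C. Each well was multiplexed: SteadyGlo luminescence measured ATXN2-luciferase expression after a fluorogenic Gly-Phe-AFC viability readout (25 uM final).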
TGFb inhibitor: blocks TGF-b signaling; Potency, µM (doses to about 46.1 µM), hits mostly inhibitors; HepG2 CAGA-GFP TGF-b/SMAD3 reporter, GFP fluorescence, 18 h; TGF-beta stimulated, 500 pg/mL final; actives 1.2% (n = 410,000); AID 588855; also: nearly all actives have a fitted effect of over 65% in size
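Per well, imaged GFP fluorescence of HEPG2 CAGA-GFP cells gives the signal; cells get compound, then TGF-beta (500 pg/mL final), 18 h at 37 degrees C; %Activity versus -TGF-beta and +DMSO controls.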
A number is an active result; i = inactive; ? = inconclusive; nt = not tested or not shown; ! = a repeat was not active; [ ] = another dose, or the depositor's remark. A selection: hits, their analogues and other compounds. The true share with any hit is near 3.8%. Calls follow the shape of the dose curve; as a rule, active = well fitted curve in the direction sought with a large enough effect; inconclusive = small, poorly fitted or top-dose-only effect, or another doubt; inactive = no such curve, though single readings can be large; an effect the other way counts as inactive or inconclusive.

SMILES | HT1080 IDH1KD tx | HepG2 tox | HT1080-NT tox | ATXN viability | ATXN2 expr inh | TGFb inhibitor
O=C(CCl)Nc1c(C(=O)Nc2ccc3c(c2)OCCO3)oc2ccccc12 | ? | 16µM | ? | ? | i | ?
C/C=C1\COC(C(=O)NCCN2CCOCC2)(C(F)(F)F)C=C1C=C1CCCCC1 (stereo not drawn) | nt | i | nt | nt | nt | ?
COc1ccccc1/C=N/Nc1cc(C)nc(N2CCOCC2)n1 | i | i | i | i | nt | i
Cn1c(-c2ccccc2)c(C#Cc2ccc(N)cc2)c2ccccc21 | i | i | i | i | i | 3.5µM
O=C(NC1CCN(Cc2ccccc2)CC1)c1cccc(S(=O)(=O)Nc2ccc(SC(F)F)cc2)c1 | i | i | ? | i | ? | 11µM
O=C(NCc1ccc(F)cc1)c1ccc2c(c1)nc1n2CCCCC1 | nt | i | nt | nt | nt | i
CCCSC(=S)c1c(C)[nH]n(-c2ccccc2)c1=O | 13µM | i | ? | nt | 25µM | i
COc1cc(=O)n2c(c1C(=O)NC(C)c1ccco1)CCN(Cc1ccnc3ccccc13)CC2 (stereo not drawn) | nt | nt | nt | i | nt | nt
CC(C)c1onc(-c2c(Cl)cccc2Cl)c1COc1ccc(C=Cc2cccc(C(=O)O)c2)c(Cl)c1 | nt | nt | nt | nt | i | nt
COc1cccc(N2CCc3c(C)nc4ccc(Cl)cc4c32)c1 | 21µM | i | ? | nt | ? | ?
CC1(C)CC(O)CC(C)(C)N1[O] | nt | nt | nt | nt | i | nt
CSc1cccc(NC(=O)c2ccc(CN3CCc4ccccc4C3)cc2)c1 | ? | i | i | i | ? | i
CCN1C(C(=O)c2ccccc2)=C(OC(=O)c2ccc(Cl)cc2)c2ccccc2S1(=O)=O | nt | i | nt | nt | nt | 11µM
Cc1ccc(CCNC(=O)CSCc2nc(-c3ccc(C)cc3)oc2C)cc1 | nt | i | nt | nt | nt | ?
Cc1ccc(C(=O)NCCN2C3=NC[C@H](Cc4ccc(O)cc4)N3C[C@H]2Cc2ccc(O)cc2)cc1Br | i | i | i | i | i | i
CNC(=O)c1cc(Oc2ccc(NC(=O)Nc3ccc(Cl)c(C(F)(F)F)c3)c(F)c2)ccn1 | nt | nt | nt | nt | 19.3µM | nt
CCCCNc1c(-c2ccc(SC3CCCCC3)c(OC)c2)nc2ccc(C)cn12 | ? | 8.9µM | ? | ? | ? | ?
COc1cc(Nc2ncc3c(n2)CCN(Cc2cc(Br)cs2)C3)cc(OC)c1 | nt | i | nt | i | i | ?
CC(C)C(C(=O)Nc1ccncc1)c1ccc(Cl)cc1 (stereo not drawn) | ? | i | i | i | i | ?
O=C(Nc1ccc(CN2CCCCC2)cc1)Nc1ccc(Br)cc1Cl | i | i | i | ? | 14µM | i
Cc1cc(C(=O)NCCN2Cc3ccccc3OC(c3ccccc3F)C2)no1 (stereo not drawn) | nt | nt | nt | i | nt | nt
O=C1[C@@H](Oc2ccccc2)[C@@H](c2cccnc2)N1c1ccccc1 | 20.6µM | i | ? | ? | ? | i
O=C(c1ccccc1)c1c2c(cc3sc4ccccc4[n+]13)-c1cccc3cccc-2c13 | ? | i | ? | 10µM | ? | i
Cc1cc(C(=O)CN2C(=O)c3ccccc3S2(=O)=O)c(C)n1CC1CCCO1 (stereo not drawn) | i | i | i | ? | 0.5µM | i
Cc1ccc(N=Nc2ccc(O)c3ncccc23)cc1 | 1.6µM | i | ? | ? | 13µM | ?
SMILES | HT1080 IDH1KD tx | HepG2 tox | HT1080-NT tox | ATXN viability | ATXN2 expr inh | TGFb inhibitor
CCOC(=O)CCCc1ccc(/C(C)=N/NC(N)=S)cc1 | ? | i | 16µM | ? | i | i
OCCNCc1c(OCc2ccc(Cl)cc2)ccc2ccccc12 | ? | i | 23.1µM | ? | ? | ?
Cc1ccc(C(=O)c2oc3ccccc3c2NC(=O)c2cc(-c3ccccc3O)n[nH]2)cc1 | ? | i | 16µM | nt | i | i
CCCCCc1ccc(OCCCC[n+]2ccc(C)cc2)c(CCCCC)c1 | 6.51µM | i | 6.51µM | ? | i[11.3 µM] | 11.2µM
CC1=C(C(=O)Nc2cc3cn[nH]c3cc2F)C(c2ccc(Cl)cc2F)N=C(c2ccnc(Cl)c2)N1 (stereo not drawn) | nt | nt | nt | nt | i | nt
Cc1ccc(-c2nnn(CC(=O)N(Cc3cccs3)C(C(=O)NC3CCCC3)c3ccncc3)n2)cc1 (stereo not drawn) | ? | i | 16µM | ? | i | ?
COc1ccccc1CNC(=O)CCn1nc(C)c2c(C)n(-c3ccccc3)nc2c1=O | nt | i | nt | i | i | i
O=C(C[n+]1cccc2cccc(O)c21)c1ccc(Cl)cc1 | nt | i | nt | nt | nt | i
CN(C)CCNc1nc2sc3c(c2c(=O)n1-c1ccccc1)CCCCC3 | ? | 14µM | ? | i | i | i
Cc1cc(=O)[nH]c2nnc(SCc3cccc(F)c3)n12 | nt | i | nt | nt | nt | i
O=C(c1ccc(F)cc1)N1CCC(c2nc(-c3ccc(S(=O)(=O)N4CCCC4)cc3)no2)CC1 | nt | i | nt | nt | nt | i
CCCCn1c(=N)n(CCCOc2ccc(F)cc2)c2ccccc21 | nt | 12.6µM | nt | nt | nt | 15.8µM
Cc1ccc(NC(=O)c2cc3c([nH]c2=O)CC(c2ccccc2)CC3=O)cc1 (stereo not drawn) | nt | i | nt | nt | nt | i
COc1cc(CNC(C)(C)CO)cc(Br)c1OCc1ccccc1 | ? | i | ? | nt | i[11.3 µM] | i
O=C(Nc1c(C(=O)c2ccccc2)oc2ccccc12)c1cc(-c2ccccc2O)n[nH]1 | 18µM | i | ? | i | i | i
Nc1[nH]c(C(=O)c2ccccc2)c(-c2ccc(Br)cc2)c1C(=O)NCCc1c[nH]c2ccccc12 | i | nt | i | 22µM | ? | nt
NC(=O)c1cccc(-c2ccnc3c2CC(C(=O)NCCC(F)(F)F)O3)c1 (stereo not drawn) | i | i | ? | i | i | i
COc1ccc(C(=O)N/N=C(\C)c2ccccn2)cc1OC | 10µM | i | i | ? | ? | ?
O=S1(=O)C=C(Sc2nnc(-c3ccccc3)o2)c2ccccc21 | 1.3µM | 14µM | 2.8µM | nt | 10µM | 10µM
O=C(C#Cc1ccccc1)Nc1ccc(F)cc1 | 18.4µM | i | 16.4µM | i | i | ?
O.O=C([O-])CC([S-])C(=O)[O-].[Au+].[Na+].[Na+] (stereo not drawn) | nt | nt | nt | i | nt | nt
CC1(C)S[C@@H]2[C@H](NC(=O)C(c3ccccc3)S(=O)(=O)O)C(=O)N2[C@H]1C(=O)O (stereo partly drawn) | nt | nt | nt | i | i | nt
c1cnc2cc3c(cc2n1)[C@@H]1CNC[C@H]3C1 | nt | nt | nt | i | nt | nt
CC1CCN(c2ccccc2NC(=O)c2ccc([N+](=O)[O-])o2)CC1 | i | i | i | i | i | i
COc1ccccc1NC(=O)CN1CCOCC1 | i | 7.9µM | i | i | i | i
SMILES | HT1080 IDH1KD tx | HepG2 tox | HT1080-NT tox | ATXN viability | ATXN2 expr inh | TGFb inhibitor
Cc1ccc(N=Cc2cccc(O)c2O)c(C)c1 | nt | i | nt | nt | nt | ?
COc1cc(CNC(C)(C)CO)ccc1OCC(=O)NC(C)(C)C | i | i | i | ? | i | i
COc1ccc(/C=C/C(=O)c2c(O)c(OC)c3occc3c2OC)cc1OC | 11.2µM | nt | 17.8µM | nt | nt | nt
O[C@@H]1CN(CC2CCCCC2)[C@@H](c2ccccc2)C[C@H]1n1cc(C2CC2)nn1 | i | i | i | ? | i | i
COCC(=O)Nc1cc(C(=O)NC2C3CC4CC2CC(O)(C4)C3)cc2nc(-c3ccccc3)n(C)c12 (stereo not drawn) | nt | nt | nt | i | nt | nt
COc1ccc(/C=N/Nc2nccnc2Cl)cc1 | 11µM | 7.9µM | 10µM | i | i | i

Compound activity from PubChem.
